AMA1 RON2 block = AMA1-RON2 (P. falciparum) interaction inhibition; AlphaScreen AMA1-biotinylated RON2 peptide binding; Potency, µM (titrated, usually from 58.2 µM), actives largely listed as inhibitors; actives 0.2% (n = 360,000); also: nearly all actives have a fitted effect of over 45% in size
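AMA1 (3D7) with his tag at 25 nM final met compounds first, then biotinylated RON2 peptide at 25 nM; detection used donor plus acceptor beads, 10 µg/mL apiece, read by AlphaScreen after 30 min at room temperature.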
Pf growth 48h = P. falciparum growth inhibition at 48 hours (one generation); Potency, µM (highest dose often 28.7 µM), most hits filed as inhibitors; actives 5.9% (n = 310,000); AID 504832; P. falciparum luciferase growth in erythrocytes, 48 h
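Luminescence readout; reporter = integrated firefly luciferase in P. falciparum. RBC culture at 2% hematocrit, 0.1% parasitemia final, 37 C/5% CO2; decreased signal taken as growth inhibition.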
NS1 function inh = influenza NS1 inhibition | Potency, µM (highest dose often 46.1 µM) | actives 0.4% (n = 270,000); calls by dose curve; also: actives are rising curves; nearly all actives have a fitted effect of over 50% in size
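In this qHTS, NS1 from influenza A is expressed in budding yeast, where it slows growth. Cells are switched from glucose to 2% galactose medium (pH 6.0, -URA), treated with compound, and growth recovery is read at OD600.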
Sm TGR block = S. mansoni TGR enzyme inhibition; actives 3% (n = 360,000); Potency, µM (top dose mostly 114 µM), usual class: inhibitors; AID 485364; purified TGR, DTNB reduction, TNB absorbance 405 nm; also: nearly all actives have a fitted effect of over 60% in size
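Kinetic colorimetric format: TGR-catalysed, NADPH-driven DTNB reduction monitored via TNB absorbance. Enzyme dispensed at 20 nM; compound exposure 15 min at room temperature before reaction start.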
Pf growth 96h = P. falciparum growth inhibition at 96 hours; AID 504834; P. falciparum luciferase reporter growth, 96 h; Potency, µM (highest dose often 28.7 µM), most hits filed as inhibitors; actives 6.9% (n = 320,000)
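Cell-based qHTS: luciferase-tagged P. falciparum in erythrocytes (2% hematocrit, 0.05% parasitemia final) incubated with compounds for 96 hours, 37 C, 5% CO2; luciferase detection reagent then added and luminescence measured.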
Of the large screens only hits and unclear results are named; the others gave an inactive call. Sampled rows, rich in hits. Any-hit rate of the full collection: about 11%. Unless noted, calls follow the shape of the dose curve; as a rule, active = well fitted curve in the direction sought with a large enough effect; inconclusive = small, poorly fitted or top-dose-only effect, or another doubt; inactive = no such curve, though single readings can be large; an effect the other way counts as inactive or inconclusive.

CCOC(=O)c1ccc(S(=O)(=O)N2CCC(C(=O)NCc3ccccc3OC)CC2)cc1	Pf growth 48h inconclusive, Pf growth 96h 8.28µM (no result: NS1 function inh)
O=C(Nc1cccc(C(F)(F)F)c1)C1CCN(S(=O)(=O)c2ccc(N3CCCC3=O)cc2)CC1	Pf growth 48h inconclusive, NS1 function inh inconclusive, Pf growth 96h 13.1µM
Cc1ccc(C)c(NC(=O)N2CCC(N3CCN(Cc4ccc(F)cc4)C(=O)C3=O)CC2)c1	none (no result: AMA1 RON2 block, Pf growth 48h, NS1 function inh, Pf growth 96h)
COc1ccccc1CNC(=O)C1CCN(S(=O)(=O)c2ccc(N3CCCC3=O)cc2)CC1	Pf growth 48h 11.7µM, Pf growth 96h 14.7µM
O=C(Nc1ccccc1)Oc1ccccc1	none (no result: Pf growth 96h)
CN(Cc1ccc(N(C)C)cc1)C(=O)c1cc2ccccc2o1	AMA1 RON2 block 14.1µM
COc1ccc(NC(=O)CCC(=O)N2CCOCC2)c([N+](=O)[O-])c1	none
CCCCC(=O)NC(c1ccc(OC)cc1)c1ccc2cccnc2c1O (stereo not given)	none (no result: Pf growth 48h, NS1 function inh, Sm TGR block, Pf growth 96h)
CCOC(=O)C1=CCN(S(=O)(=O)c2cccc(Cl)c2)C1c1ccc(Br)cc1 (stereo not given)	none (no result: Pf growth 48h, NS1 function inh, Sm TGR block, Pf growth 96h)
CC(C)(C)c1cc(C(=O)NNC(=O)Nc2cccc(Cl)c2)n(Cc2ccccc2)n1	Pf growth 48h inconclusive, Pf growth 96h 9.28µM
Cc1ccc(Nc2nnc(SCC(=O)NC(Cc3c[nH]c4ccccc34)C(=O)O)s2)cc1 (stereo not given)	none
COc1ccc(NC(=O)Oc2ccccc2)cc1Cl	Pf growth 96h 14.7µM
CCc1ccccc1NC(=O)C1CCN(S(=O)(=O)c2ccc(N3CCCC3=O)cc2)CC1	none (no result: Pf growth 48h, NS1 function inh, Sm TGR block, Pf growth 96h)
Cc1c(NS(=O)(=O)c2ccc(N(C)C3CCCCC3)c([N+](=O)[O-])c2)c(=O)n(-c2ccccc2)n1C	Pf growth 48h inconclusive, Pf growth 96h 10.4µM
CN(Cc1ccccc1)C(=O)c1cc2ccccc2o1	none (no result: Pf growth 48h)
CCCC(=O)NC(c1ccccc1Cl)c1ccc2cccnc2c1O (stereo not given)	Pf growth 48h inconclusive, Pf growth 96h inconclusive
O=C(Cc1ccccc1)OCC(=O)c1ccccc1	Pf growth 96h 11.7µM
COCCN(Cc1nc(C(c2ccccc2)c2ccccc2)no1)C(C)C	Pf growth 96h inconclusive
COc1ccc(NC(=O)c2cc(-c3ccccc3O)n[nH]2)cc1Cl	Pf growth 48h 2.62µM, Pf growth 96h 2.08µM
CCS(=O)(=O)N1CCC(C(=O)NCc2ccccc2OC)CC1	none
O=C(Nc1ccccc1)Oc1ccc[nH]c1=O	Sm TGR block 50.1µM
COc1ccc(C2C(C(=O)Nc3cccc(C)n3)c3ccccc3C(=O)N2C)cc1 (stereo not given)	Pf growth 48h inconclusive, Pf growth 96h 3.7µM
CCCc1ccc2oc(C(=O)N(Cc3ccncc3)CC3CCCO3)c(C)c2c1 (stereo not given)	Pf growth 48h 9.28µM
Cc1ccc(OC(=O)Nc2ccccc2)cc1	Pf growth 48h 10.4µM (no result: NS1 function inh)
COc1cccc(CN(C)C(=O)CCNC(=O)c2ccco2)c1	none (no result: NS1 function inh)
CCC(C)(C)n1nnnc1C(c1ccc(C)cc1)N(Cc1ccco1)Cc1cccs1 (stereo not given)	Pf growth 48h 4.65µM (no result: Pf growth 96h)
CCN(C(=O)CSc1nnc(C2CC2)n1-c1ccccc1)C1CCS(=O)(=O)C1 (stereo not given)	none (no result: NS1 function inh)
CC(C)(C)C(O)C(Oc1ccc(Cl)cc1)n1cncn1 (stereo not given)	Pf growth 48h inconclusive
O=C(NCc1ccco1)c1c(O)c2cccc3c2n(c1=O)CCC3	Pf growth 96h 13.1µM
O=C(OCCN1C(=O)c2ccccc2C1=O)c1cc2ccccc2o1	none
CCNC(=O)CC1SC(=Nc2ccc(Cl)cc2)N(CC)C1=O (stereo not given)	Pf growth 96h inconclusive
C=CCN1C(=O)C(CC(=O)NCC)SC1=Nc1cc(Cl)ccc1Cl (stereo not given)	Pf growth 96h 1.17µM
CCCC(=O)NC(c1ccc(N(C)C)cc1)c1ccc2cccnc2c1O (stereo not given)	Pf growth 48h 6.57µM
CC(C)(C)c1cc(C(=O)NNC(=O)Nc2ccccc2)n(Cc2ccccc2)n1	Pf growth 48h 5.22µM, Pf growth 96h 9.28µM

Bioassay records as filed in PubChem.
